High-throughput results as filed in PubChem.
Hits are enriched below; roughly 3.2% of the tested compounds scored in any of these assays.
TMEM16A act – TMEM16A chloride channel activators or potentiators, primary screen, cell-based, HTS | Anoctamin-1 (Mus musculus), Q8BHY3 | HEK293 TMEM16A/YFP-H148Q/I152L, iodide quench fluorescence; active compounds read low | B-score at 10 µM | hit rate 0.3% among 340,000;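 active = fluorescence-ratio B-score plate-corrected deviation score at least 3 library SD below zero, with starting fluorescence score within 5 deviations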;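 note: channel opened by trigger with iodide after compound preincubation; score built on the fluorescence ratio of max minus min over baseline; more negative score means more quench and so TMEM16A activation or potentiation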
ANO1 block – TMEM16A chloride channel inhibitors, primary screen, cell-based, HTS. HEK293 TMEM16A/YFP iodide influx fluorescence, ionomycin. normalized B-score (activity score, 25-100; higher = stronger inhibition) at 10 µM. AID 588511, 2011. hit rate 1.2% among 310,000;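 active = ratio plate-corrected score three or more library SD toward inhibition, starting fluorescence score within five deviations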;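 note: score derived from kinetic fluorescence span divided by baseline fluorescence per well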
PHOSPHO1 block – PubChem AID 1565. Phosphoethanolamine/phosphocholine phosphatase (Homo sapiens), Q8TCT1. recombinant PHOSPHO1, absorbance phosphatase assay. inhibition, % at 13.3 µM. hit rate 1.1% among 290,000; in the data active = inhibition above about 60%
Target sequence (Q8TCT1 whole entry, looked up): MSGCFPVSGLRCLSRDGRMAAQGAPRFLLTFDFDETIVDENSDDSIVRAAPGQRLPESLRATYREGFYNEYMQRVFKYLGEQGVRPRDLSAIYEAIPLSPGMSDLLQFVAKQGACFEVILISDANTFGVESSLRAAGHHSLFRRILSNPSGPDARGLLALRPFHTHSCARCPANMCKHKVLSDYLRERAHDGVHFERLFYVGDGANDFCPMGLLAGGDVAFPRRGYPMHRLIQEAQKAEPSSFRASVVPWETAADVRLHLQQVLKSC
CHT allo act – CHT positive allosteric modulators, primary screen, cell-based, membrane potential dye, choline EC20; CHT-expressing cells; active compounds read high; LV-AA mutant CHT in HEK293 cells; B-score at 10 µM; hit rate 0.49% among 310,000;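 active = initial fluorescence not abnormally high and integrated response B-score, plate-corrected, over 3 SD above library mean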
HDAC3 inhib – HDAC3 deacetylase inhibitors, primary screen, biochemical, fluorescence, cell-free homogeneous; recombinant HDAC3, fluorogenic peptide/trypsin coupled; inhibition, % at 8.3 µM; hit rate 0.15% among 320,000; in the data active = inhibition above about 26%, passing the limit was not always enough
CHT block – inhibitors of human choline transporter CHT; High affinity choline transporter 1 (Homo sapiens), Q9GZV3; B-score at 10 µM; CHT-expressing cells, membrane potential dye, choline response; active compounds read low; hit rate 0.86% among 310,000;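 active = B-score over 3 SD under the library average, and starting fluorescence ratio not unusually high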;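 note: choline stimulus applied at its EC90 after an EC20 pre-addition; B-score computed on integrated fluorescence ratio after choline addition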
CHT block conf – CHT inhibitors, confirmation, cell-based, membrane potential dye, duplicate | shares compounds with CHT block | CHT-expressing cells, choline membrane potential dye; LV-to-AA substituted CHT, HEK293 cells | CHT activity remaining % of control (active compounds read low), % at 10 µM | hit rate 70% among 2,400 | AID 493221, 2011;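 active = choline transporter activity left, mean of duplicates at 10 µM, below buffer-only control mean minus 3 SD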;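 note: depolarization triggered by choline at its EC90 following an EC20 pre-addition; 0% = hemicholinium-3 full block and 100% = buffer-only control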
HEK293 CHT ctr – membrane potential effects in parental HEK293, counter-screen for CHT inhibitor project, cell-based, membrane potential dye | shares compounds with CHT block | choline response; active = decrease or increase beyond buffer ±3SD | membrane potential ratio readout (active if shifted either direction beyond buffer ±3SD; no single direction) at 10 µM | hit rate 4% among 2,400 | AID 493222, 2011;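 note: parental cells lack the transporter so any hit is non-specific; ratio is peak minus trough fluorescence over baseline after EC90 choline challenge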
Numbers without * were called inactive; i = inactive; nt = not tested or not shown.

SMILES	TMEM16A act	ANO1 block	PHOSPHO1 block	CHT allo act	HDAC3 inhib	CHT block	CHT block conf	HEK293 CHT ctr
CC(C)N(C(=O)CSc1nn2c(=O)c(C(C)(C)C)nnc2s1)c1ccccc1	i	i	25	i	2	i	nt	nt
Oc1ccc2ccccc2c1N=Nc1ccccc1F	i	i	4	i	2	i	nt	nt
Cc1nc(SCC(=O)NC(=O)NCc2ccccc2)nc(C)c1C	i	i	-11	i	-4	-6.2*	69%*	i
O=C(O)CSc1cc(C(=O)c2ccccc2O)cn2c(=O)c3c(-c4ccccc4)csc3nc12	i	i	-25	i	-3	-7*	30%*	i
Cc1cc(C)n2c(SCC(=O)NC3CCCCC3C)nnc2n1 (centres undefined)	i	i	11	i	-2	-5.4*	70%*	i
O=C(NNC(=S)Nc1ccc(Cl)cc1Cl)c1ccc(N2CCOCC2)c([N+](=O)[O-])c1	i	i	-16	i	0	-5.5*	35%*	i
CC(OC(=O)C1=COCCO1)C(=O)NC1(C#N)CCCCC1 (centres undefined)	i	nt	nt	nt	-9	nt	nt	nt
CN(CCO)c1ccc([N+](=O)[O-])cc1C(=O)O	i	i	0	i	2	i	nt	nt
CN=C1S/C(=C\c2ccc(O)c(OC)c2)C(=O)N1C	i	i	nt	i	7	i	nt	nt
O=C(NC1CCCCCCC1)NC1CCCCC1	i	i	49	i	0	-5.7*	i	i
COc1ccc(C(=O)N[C@H]2CCCCNC2=O)cc1OC1CCN(C(C)C)CC1	i	i	-4	i	2	-9.2*	34%*	i
COc1ccc(S(=O)(=O)N(C)c2ccc(C(=O)Nc3cccnc3)cc2)cc1	i	i	16	i	8	i	nt	nt
O=C(O)c1cccc2c1/C(=N/Nc1ccc([N+](=O)[O-])cc1[N+](=O)[O-])c1ccccc1-2	i	i	23	i	3	-6.2*	69%*	i
O=C(NC1CCCCC1)C(c1ccc2ncccc2c1)N(Cc1cccs1)C(=O)c1cccs1 (centres undefined)	i	i	37	i	-7	-5.5*	i	i
Cc1ccc(Cn2c(=N)n(CC(O)COc3ccccc3)c3ccccc32)cc1 (centres undefined)	i	i	6	i	1	-8.2*	38%*	i
CCCOc1ccc(C(C)=O)cc1CC(C(=O)OCC)C(=O)OCC	i	i	33	i	8	-5*	i	i
CCCCNS(=O)(=O)c1ccc(NC(=O)c2c(-c3ccccc3Cl)noc2C)cc1	i	i	-11	i	5	-5*	54%*	i
CC(OC(=O)c1cc2sccc2n1C)C(=O)NC(C)(C)C (centres undefined)	i	i	1	i	-2	-9.2*	59%*	i
O=C(NNC(=S)Nc1ccc(Cl)cc1)c1ccccc1OC(F)F	i	i	-7	i	2	-5.4*	44%*	i
COc1ccccc1-c1n[nH]c(=S)n1N	i	i	-7	i	7	i	nt	nt
COc1ccc(C(=O)N(C)CCCC2CCCC2)cc1OC1CCN(C(C)C)CC1	i	i	33	i	0	-7*	23%*	i
CC(C)c1nc2oc3c(N(C)CCO)ncnc3c2c2c1CCC2	i	i	20	i	8	-5.7*	i	i
CC1CCc2c(sc(NC(=O)c3nc4ncccn4n3)c2C#N)C1 (centres undefined)	i	i	-25	i	-1	i	nt	nt
COc1ccc(CNC(=O)c2cc(C(C)=O)c[nH]2)cc1	i	i	20	i	3	i	nt	nt
CCN(CC)S(=O)(=O)c1ccc(C)c(NC(=O)CNc2cccc(S(=O)(=O)N3CCCC3)c2)c1	i	i	nt	i	7	i	nt	nt
SMILES	TMEM16A act	ANO1 block	PHOSPHO1 block	CHT allo act	HDAC3 inhib	CHT block	CHT block conf	HEK293 CHT ctr
CC1CCN(C(=O)c2ccc3c(c2NCCO)C(=O)c2ccccc2C3=O)CC1	i	i	-1	i	6	-6.3*	50%*	2.3*
O=C(C1CCCN(c2ncnc3c2nc2n3CCCCC2)C1)N1CCN(c2ccc(Cl)cc2)CC1 (centres undefined)	i	i	27	i	3	-7.8*	40%*	i
CCN1CCN(c2ncnc3scc(-c4ccc(C)cc4)c23)CC1	i	i	14	i	-5	-9.9*	22%*	i
O=C(CCCSc1nc2ccccc2s1)NC1=NCCS1	i	i	23	i	-7	-15*	4.3%*	i
CCSC1=NCN(CCCC(=O)O)CN1	i	i	11	i	-6	i	nt	nt
CC(=O)c1cn(CC(=O)Nc2ccc(C)cc2)c2ccccc12	i	i	-12	i	3	i	nt	nt
CCCOC(=O)c1ccc(NC(=O)c2cc(Cl)ccc2OC)cc1	i	i	-10	i	-1	i	nt	nt
COCC(=O)NC1CCN(S(=O)(=O)c2cccc(C(C)=O)c2)CC1	i	i	45	i	6	-5.1*	i	i
CCn1c(COc2ccc(OC)cc2)nc2ccccc21	i	i	49	i	-1	-5.2*	i	i
COc1cc(C=O)ccc1OCCOCCOc1ccccc1Cl	i	i	-3	i	11	-5.6*	63%*	i
CC1=NC(C)(C)Cc2cc(C)c(C)cc21	i	i	30	i	2	-8.2*	42%*	i
O=C(NNc1cc(Cl)cc(Cl)c1)c1cccs1	i	i	1	i	1	-6.1*	43%*	i
Cc1ccc(S(=O)(=O)N(CC(=O)O)c2ccc(Cl)c(C(F)(F)F)c2)cc1	i	i	44	i	-5	i	nt	nt
O=C(NCc1ccccc1)c1sc(=S)n2c1[nH]c(=O)c1ccccc12	i	i	-1	i	-2	-6.7*	63%*	i
